# Unmarked numbers belong to inactive results. Inconclusive results are not listed. Calls of active or inactive are those of the source.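 The calls were made as follows, unless noted: active = normalized viability below 100% at a tested concentration; inactive = the rest.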
# Legend:
# [1] = viability loss in pontine glioma line – cell-based, SU-DIPG-XVII, MIPE5.0, CellTiter-Glo, qHTS, dose response (AID 1347060; cut-off not given, nearly all actives have AC50 up to about 26 µM;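 also: cells exposed to compound for 48 hours before viability readout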); conditions: CellTiter-Glo ATP luminescence
# [2] = JHH-DIPG-1 glioma cell viability, MIPE5.0 library, CellTiter-Glo luminescence, qHTS (AID 1347067; cut-off not given, nearly all actives have AC50 up to about 26 µM;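 also: cells exposed to compound for 48 hours before readout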); conditions: JHH-DIPG-1 glioma viability, CellTiter-Glo ATP luminescence
# [3] = growth inhibition of DIPG cells – cell-based, MIPE5.0 library, qHTS (AID 1347068; cut-off not given, nearly all actives have IC50 up to about 30 µM); conditions: SU-DIPG-XXV viability
# [4] = drug combination growth inhibition, ovarian cancer – cell-based, oncology-focused library, rucaparib conditional, profiling panel (AID 1508598); conditions: patient-derived ovarian cancer cells, CellTiter-Glo viability, 144 h, active compounds read low
structure (smiles),measurement,setting,value
Nc1nc(Cl)nc2c1ncn2[C@H]1C[C@H](O)[C@@H](CO)O1,AC50,[1],833 nM (active)
same,outcome,[2],inactive
same,outcome,[3],inactive
same,viability,"[4]; at 0.000305 µM, OCI-C5x cells, with rucaparib 10 µM, 100% = cells with rucaparib alone",104%
same,viability,"[4]; at 0.000305 µM, OCI-C5x cells, without rucaparib",113%
same,viability,"[4]; at 0.000305 µM, OCI-P5x cells, with rucaparib 20 µM, 100% = cells with rucaparib alone",106%
same,viability,"[4]; at 0.000305 µM, OCI-P5x cells, without rucaparib",108%
same,viability,"[4]; at 0.00122 µM, OCI-C5x cells, with rucaparib 10 µM, 100% = cells with rucaparib alone",101%
same,viability,"[4]; at 0.00122 µM, OCI-C5x cells, without rucaparib",115%
same,viability,"[4]; at 0.00122 µM, OCI-P5x cells, with rucaparib 20 µM, 100% = cells with rucaparib alone",108%
same,viability,"[4]; at 0.00122 µM, OCI-P5x cells, without rucaparib",110%
same,viability,"[4]; at 0.00488 µM, OCI-C5x cells, with rucaparib 10 µM, 100% = cells with rucaparib alone",96% (active)
same,viability,"[4]; at 0.00488 µM, OCI-C5x cells, without rucaparib",113%
same,viability,"[4]; at 0.00488 µM, OCI-P5x cells, with rucaparib 20 µM, 100% = cells with rucaparib alone",106%
same,viability,"[4]; at 0.00488 µM, OCI-P5x cells, without rucaparib",106%
same,viability,"[4]; at 0.0195 µM, OCI-C5x cells, with rucaparib 10 µM, 100% = cells with rucaparib alone",111%
same,viability,"[4]; at 0.0195 µM, OCI-C5x cells, without rucaparib",111%
same,viability,"[4]; at 0.0195 µM, OCI-P5x cells, with rucaparib 20 µM, 100% = cells with rucaparib alone",108%
same,viability,"[4]; at 0.0195 µM, OCI-P5x cells, without rucaparib",91.4% (active)
same,viability,"[4]; at 0.0781 µM, OCI-C5x cells, with rucaparib 10 µM, 100% = cells with rucaparib alone",105%
same,viability,"[4]; at 0.0781 µM, OCI-C5x cells, without rucaparib",109%
same,viability,"[4]; at 0.0781 µM, OCI-P5x cells, with rucaparib 20 µM, 100% = cells with rucaparib alone",107%
same,viability,"[4]; at 0.0781 µM, OCI-P5x cells, without rucaparib",76.7% (active)
same,viability,"[4]; at 0.313 µM, OCI-C5x cells, with rucaparib 10 µM, 100% = cells with rucaparib alone",112%
same,viability,"[4]; at 0.313 µM, OCI-C5x cells, without rucaparib",95.6% (active)
same,viability,"[4]; at 0.313 µM, OCI-P5x cells, with rucaparib 20 µM, 100% = cells with rucaparib alone",88.9% (active)
same,viability,"[4]; at 0.313 µM, OCI-P5x cells, without rucaparib",50.8% (active)
same,viability,"[4]; at 1.25 µM, OCI-C5x cells, with rucaparib 10 µM, 100% = cells with rucaparib alone",95.8% (active)
same,viability,"[4]; at 1.25 µM, OCI-C5x cells, without rucaparib",94.4% (active)
same,viability,"[4]; at 1.25 µM, OCI-P5x cells, with rucaparib 20 µM, 100% = cells with rucaparib alone",50.8% (active)
same,viability,"[4]; at 1.25 µM, OCI-P5x cells, without rucaparib",37% (active)
same,viability,"[4]; at 5 µM, OCI-C5x cells, with rucaparib 10 µM, 100% = cells with rucaparib alone",72.5% (active)
same,viability,"[4]; at 5 µM, OCI-C5x cells, without rucaparib",54.1% (active)
same,viability,"[4]; at 5 µM, OCI-P5x cells, with rucaparib 20 µM, 100% = cells with rucaparib alone",35.7% (active)
same,viability,"[4]; at 5 µM, OCI-P5x cells, without rucaparib",18.1% (active)

# Reference: PubChem BioAssay
